KDM4E inh – blocks human JMJD2E demethylase activity. B2RXH2. 230,000 compounds, 1.6% hits. AID 2147. JMJD2E catalytic domain, FDH-coupled NADH fluorescence (FDH is formaldehyde dehydrogenase). Potency, µM (series often up to 57.1 µM), for inactives: at the highest dose activity change, negative = inhibition, most hits filed as inhibitors;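 note: 0% = wells with enzyme and -100% = buffer wells without enzyme; nearly all actives have a fitted effect of over 50% in size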
ALDH1A1 block – blocks purified human ALDH1A1 activity | P00352 | Purified ALDH1A1, NADH fluorescence, propionaldehyde substrate | Potency, µM (titrated, usually from 75.3 µM), for the others: at the highest dose activity, negative = inhibition, actives largely listed as inhibitors | 220,000 compounds, 7.3% hits;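 note: plate controls were no enzyme wells and a reference inhibitor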
Target sequence (P00352 whole entry, looked up): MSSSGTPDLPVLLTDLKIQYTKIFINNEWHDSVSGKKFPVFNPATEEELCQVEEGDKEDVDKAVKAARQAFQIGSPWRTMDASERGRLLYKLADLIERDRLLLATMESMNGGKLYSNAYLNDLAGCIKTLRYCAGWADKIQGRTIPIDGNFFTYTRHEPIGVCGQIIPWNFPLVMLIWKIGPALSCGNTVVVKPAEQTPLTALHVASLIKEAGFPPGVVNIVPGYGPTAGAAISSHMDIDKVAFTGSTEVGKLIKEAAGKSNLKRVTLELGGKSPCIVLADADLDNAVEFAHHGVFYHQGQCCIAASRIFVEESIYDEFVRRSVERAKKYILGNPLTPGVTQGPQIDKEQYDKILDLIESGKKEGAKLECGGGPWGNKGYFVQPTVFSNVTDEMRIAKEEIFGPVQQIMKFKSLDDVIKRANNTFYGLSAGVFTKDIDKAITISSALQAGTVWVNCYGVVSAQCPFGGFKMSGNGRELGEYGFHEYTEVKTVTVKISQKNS
Tau fluor counter – counter-screen for tau fibril formation inhibitors; Potency, µM (highest dose often 57.7 µM), inactives show at the top dose activity change, negative = decrease; tau K18 P301L Alexa594 fluorescence, heparin fibrillization; 280,000 compounds, 0.93% hits; active = well fitted curve in the direction sought with a large enough effect; inconclusive = small, poorly fitted or top-dose-only effect, or another doubt; inactive = no such curve, though single readings can be large; an effect the other way counts as inactive or inconclusive; note: nearly all actives have a fitted effect of over 55% in size
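Human tau K18 P301L (15 uM unlabeled, 0.24 uM Alexa 594-labeled) in 100 mM sodium acetate pH 7 with 20 uM heparin, 6 hr at 37 C. ThT 30 uM added, 1 hr ambient; Alexa 594 FP and total fluorescence read at 555/632 nm.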
HPGD block – inhibitors of human 15-hydroxyprostaglandin dehydrogenase (HPGD) | purified HPGD, NADH fluorescence kinetic, PGE2 substrate | Potency, µM, without a hit: at the top dose activity change, negative = inhibition, usual class: inhibitors | 150,000 compounds, 4.3% hits
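20 nM HPGD preincubated 15 min at room temperature with compound in 50 mM Tris-HCl pH 8, 0.01% Tween 20. Started with 1 mM NAD+ and 30 uM prostaglandin E2; NADH fluorescence (360/450 nm) read 5 times over 30-s intervals, last minus first.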
Tau ThT inhib – tau fibrillization inhibition (ThT binding) | P10636 | recombinant tau K18 P301L, heparin-induced fibrillization, ThT fluorescence | Potency, µM (doses to about 57.4 µM), for the others: at the highest dose activity, negative = inhibition, hits mostly inhibitors | 270,000 compounds, 2.1% hits; active = well fitted curve in the direction sought with a large enough effect; inconclusive = small, poorly fitted or top-dose-only effect, or another doubt; inactive = no such curve, though single readings can be large; an effect the other way counts as inactive or inconclusive; note: nearly all actives have a fitted effect of over 55% in size
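Fibril formation assay: tau K18 P301L at 15 uM with trace Alexa 594 label, heparin inducer 20 uM, pH 7 sodium acetate buffer, 37 C for 6 hr; endpoint ThT signal.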
Tau fibril FP – tau fibrillization inhibition (FP). Potency, µM (doses to about 57.7 µM), for the others: top-dose activity, negative = inhibition, most hits filed as inhibitors. 280,000 compounds, 0.39% hits. K18 P301L tau heparin fibrillization, Alexa594 FP, 6 h; active = well fitted curve in the direction sought with a large enough effect; inconclusive = small, poorly fitted or top-dose-only effect, or another doubt; inactive = no such curve, though single readings can be large; an effect the other way counts as inactive or inconclusive; note: nearly all actives have a fitted effect of over 55% in size
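Human K18 P301L fragment (15 uM unlabeled plus 0.24 uM Alexa 594-labeled) in 100 mM sodium acetate pH 7 with compound, aggregation induced by 20 uM heparin for 6 hr at 37 C. ThT (30 uM) added for 1 hr, then Alexa 594 FP read.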
* marks the source's active call; other numbers are inactive results; [ ] = another dose, or the depositor's remark. Shown are actives, neighbours in structure and some others; about 9.9% of the full set was active somewhere. Unless noted, calls come from the whole dose curve; as a rule, active = well fitted inhibition curve with a large enough effect (not every such curve was filed as active); inconclusive = small, poorly fitted or top-dose-only effect, or another doubt; inactive = no such curve, though single readings can be large or run the other way. Unless noted, % is set by controls: 0 for no effect and ±100 for the full control effect; potency is the fitted concentration of half-maximal effect.

`CCc1ccc(N(C(=O)c2csnn2)C(C(=O)NCc2ccccc2)c2ccco2)cc1` (stereo not given) gave KDM4E inh -1%, ALDH1A1 block 7.9µM*, Tau fluor counter -9%, HPGD block -14%, Tau ThT inhib -3% and Tau fibril FP 7%.
`O=C(CCc1ccccc1)NCC(=O)N/N=C/c1ccc(O)cc1O` gave KDM4E inh 6.3µM*, Tau fluor counter -22%, Tau ThT inhib -23% and Tau fibril FP 1%.
Screening COc1ccccc1CCNC(=O)C(=O)NCC(c1cccnc1)N1CCN(c2ccccc2)CC1 (stereo not given) returned Tau fluor counter 1%, Tau ThT inhib 4% and Tau fibril FP -2%.
For O=c1[nH]c(C2CCCN(S(=O)(=O)c3ccccc3)C2)nc2c1nnn2Cc1ccccc1F (stereo not given) the results were KDM4E inh 8%, ALDH1A1 block inconclusive, Tau fluor counter -4%, HPGD block 13µM*, Tau ThT inhib -5% and Tau fibril FP -4%.
Screening COc1ccc(Nc2ccc3cc(S(=O)(=O)N4CCCC4)ccc3n2)cc1Cl returned Tau fluor counter 2.8µM*[quencher], Tau ThT inhib inconclusive and Tau fibril FP 7%.
Screening CCc1nn2c(-c3ccccc3OC)ccnc2c1-c1ccc(F)cc1 returned Tau fluor counter inconclusive, Tau ThT inhib inconclusive and Tau fibril FP -11%.
For COc1ccc(CCNC(=O)c2cc(C)nc3c2c(C)nn3-c2ccccc2)cc1OC the results were Tau fluor counter -24%, Tau ThT inhib inconclusive and Tau fibril FP -7%.
For Cc1ccc(CC(=O)NCC(C)C)cc1 the results were KDM4E inh 3%, ALDH1A1 block -5%, Tau fluor counter 0%, HPGD block 18µM*, Tau ThT inhib -4% and Tau fibril FP -4%.
`Cc1ccc(S(=O)(=O)NC(N)=NCCc2ccc(Cl)cc2)cc1C` gave KDM4E inh 6%, ALDH1A1 block 24%, Tau fluor counter 10%, HPGD block -17%, Tau ThT inhib 21% and Tau fibril FP -7%.
For CCOC(=O)c1ccc(NC(=O)Cn2ncc(Cl)c(Cl)c2=O)cc1 the results were KDM4E inh -1%, ALDH1A1 block 28µM*, Tau fluor counter -7%, HPGD block -10%, Tau ThT inhib inconclusive and Tau fibril FP -9%.
Screening COc1cccc(CNC(=O)c2ccc3c(c2)N(Cc2ccc(F)cc2Cl)C(=O)c2ccccc2S3)c1 returned Tau fluor counter -11%, Tau ThT inhib 3% and Tau fibril FP -5%.
Screening Cc1ccccc1C1C(C#N)=C2NC(=O)c3c(sc4c3CCCCC4)N2C2=C1C(=O)CC(C)(C)C2 (stereo not given) returned KDM4E inh 6%, ALDH1A1 block 4%, Tau fluor counter 2%, HPGD block -2%, Tau ThT inhib -6% and Tau fibril FP 12%.
For O=C(CNS(=O)(=O)c1ccccc1)NCC(=O)OCc1ccc(Cl)cc1 the results were KDM4E inh -1%, Tau fluor counter -8% and Tau fibril FP -5%.
For Cc1nc2c(Br)cc(Br)cc2cc1O the results were KDM4E inh -6%, ALDH1A1 block -5%, Tau fluor counter -26%, HPGD block inconclusive, Tau ThT inhib -7% and Tau fibril FP -5%.
COc1ccc(NC(=O)CSc2nc(O)c(C/C=C/c3ccccc3)c(=O)[nH]2)cc1 was read as Tau fluor counter -12%, Tau ThT inhib inconclusive and Tau fibril FP -11%.
Screening Cc1ccc(-n2ncc3c(N4CCCCCC4)ncnc32)cc1 returned Tau fluor counter -20%, Tau ThT inhib inconclusive and Tau fibril FP -12%.
`[O-]/C(=C(\C(=S)Nc1ccccc1F)[n+]1ccccc1)c1ccc(-c2ccccc2)cc1` gave KDM4E inh inconclusive, ALDH1A1 block 18µM*, Tau fluor counter -21%, Tau ThT inhib inconclusive and Tau fibril FP -9%.
